The full list was thinned out, with hits kept by preference.
SARS PLpro yeast: SARS-CoV PLP inhibition in yeast; S. cerevisiae expressing SARS-CoV PLpro, growth rescue; Potency, µM (top dose mostly 32.9 µM), for inactives: at the top dose activity, positive = growth rescue, hits mostly activators; actives 0.19% (n = 330,000); AID 485353; calls by dose curve; also: potency is read from the fitted curve at half-maximal effect; 0% is about no effect; nearly all actives have a fitted effect of over 55% in size
Tb PYK inh: inhibitors of Trypanosoma brucei pyruvate kinase. AID 624173. actives 0.12% (n = 410,000). Q57TT1. Potency, µM (titrated, usually from 76.8 µM), without a hit: top-dose activity, negative = inhibition, actives largely listed as inhibitors. TbPYK enzyme, Kinase-Glo Plus ATP luminescence, 45 min; also: potency is read from the fitted curve at half-maximal effect; % is scaled to controls: 0 for no effect and ±100 for the full control effect; nearly all actives have a fitted effect of over 50% in size
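ADP (130 uM final) triggers the TbPYK reaction after compound addition; incubation is 45 min at room temperature. Kinase-Glo Plus is then added and luminescence imaged. Normalized data are fitted to concentration-effect curves.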
Shiga inhibitor: inhibitors of Shiga toxin in Vero cells; Vero cells, Shiga toxin protein synthesis inhibition reporter; actives 9.2% (n = 290,000); AID 2315; inhibition, % at 38.7 µM; in the data active = inhibition mostly above about 28%, no sharp cut-off; inactive = mostly below about 43%; also: 0% is about no effect
LmPK inhibitor: LmPK (Leishmania mexicana) enzyme inhibition | actives 0.37% (n = 290,000) | Potency, µM (titrated, usually from 57.5 µM), for the others: top-dose activity change, negative = inhibition, actives largely listed as inhibitors | Q27686 | purified LmPK, Kinase-Glo ATP luminescence, 1 h | AID 1721; also: potency is read from the fitted curve at half-maximal effect; % is scaled to controls: 0 for no effect and ±100 for the full control effect
Target sequence (Q27686 whole entry, looked up): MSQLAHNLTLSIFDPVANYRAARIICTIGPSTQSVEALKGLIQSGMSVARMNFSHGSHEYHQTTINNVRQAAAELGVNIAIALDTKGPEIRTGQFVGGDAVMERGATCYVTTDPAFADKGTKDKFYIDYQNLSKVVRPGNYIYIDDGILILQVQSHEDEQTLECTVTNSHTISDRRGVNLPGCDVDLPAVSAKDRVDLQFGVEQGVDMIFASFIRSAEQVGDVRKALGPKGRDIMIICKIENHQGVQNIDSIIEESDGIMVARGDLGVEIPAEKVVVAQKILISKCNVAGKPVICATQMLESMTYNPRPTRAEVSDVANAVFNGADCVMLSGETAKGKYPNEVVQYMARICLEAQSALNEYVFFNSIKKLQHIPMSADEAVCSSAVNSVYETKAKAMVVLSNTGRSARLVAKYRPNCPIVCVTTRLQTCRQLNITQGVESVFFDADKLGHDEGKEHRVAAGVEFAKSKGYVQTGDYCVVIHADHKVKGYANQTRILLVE
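0.1 nM LmPK, 0.5 mM PEP, 0.1 mM ADP; 50 mM imidazole pH 7.2, 7 mM MgCl2, 50 mM KCl; 1 h RT. Kinase-Glo luminescence readout, normalized to no-enzyme (full inhibition) and uninhibited wells.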
Cycloheximide cs: counter-screen hit for Shiga toxin inhibitors, cycloheximide; cell reporter, cycloheximide protein synthesis inhibition counterscreen; actives 12% (n = 300,000); max response, %; in the data active = max response mostly above about 13%, no sharp cut-off; inactive = mostly below about 14%; also: read at 38.3 µM for the half of the compounds with a filed dose; 0% is about no effect
NS1 function inh: inhibitors of influenza NS1 protein function | Potency, µM (highest dose often 46.1 µM), without a hit: at the top dose activity, positive = more growth | actives 0.4% (n = 270,000) | AID 2326; calls by dose curve; also: potency is read from the fitted curve at half-maximal effect; actives are rising curves; nearly all actives have a fitted effect of over 50% in size
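S. cerevisiae expressing influenza A NS1, grown in glucose, washed, then diluted 1:100 into pH 6.0 -URA galactose medium with 23 nl compound. Growth recovery read as OD600; NS1-free strain serves as control.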
* hit, by the source's call; ? = inconclusive; . = no result given. Unless noted, calls follow the shape of the dose curve; as a rule, active = well fitted curve in the direction sought with a large enough effect; inconclusive = small, poorly fitted or top-dose-only effect, or another doubt; inactive = no such curve, though single readings can be large; an effect the other way counts as inactive or inconclusive.

SMILES	SARS PLpro yeast	Tb PYK inh	Shiga inhibitor	LmPK inhibitor	Cycloheximide cs	NS1 function inh
COc1cc(-c2cc(C(=O)Nc3cccc(C(C)=O)c3)c3ccccc3n2)cc(OC)c1OC	3%	-4%	6	-3%	18*	-1%
Cc1ccc(-c2ccc(=O)n(CCC(=O)N3CCC4(CC3)OCCO4)n2)cc1	-2%	1%	138*	12%	46*	.
C[C@H]1CN([C@@H](C)CO)S(=O)(=O)c2ccc(Br)cc2O[C@H]1CN(C)C(=O)Cc1ccccn1	.	5%	.	.	.	.
CCc1ccc2[nH]c3nc(SCCN4CCOCC4)nnc3c2c1	12%	-7%	17*	-6%	21*	-3%
CCOC(=O)C1CCC(CN(Cc2cccc(Br)c2)S(=O)(=O)c2ccc(C)cc2)CC1 (centres undefined)	.	0%	.	.	.	.
CN(C)c1ccc(-c2ccnc3c2CC(C)(C(=O)Nc2ccccc2)O3)cc1 (centres undefined)	.	4%	.	.	.	.
C/C(=N\NC(=O)c1ccncc1)c1ccc(N2CCOCC2)cc1	2%	1%	.	.	.	.
COc1ccc(COc2cc(-c3cccc(OC)c3)nc3ccc(NC(=O)c4ccc(C)cc4)cc23)cc1	2%	-3%	7	-2%	-6	19%
Cc1ccc(S(=O)(=O)Nc2c(Cl)c(Cl)c(O)c3ccccc23)cc1	-27%	.	47*	6.3µM*	34*	-122%
N#Cc1ccccc1NC(=O)c1cc(=O)c2ccccc2o1	-7%	6%	59*	-2%	19	.
COc1ccc(OC)c(-c2csc(N(C)C(=O)c3ccco3)n2)c1	-1%	-1%	.	9%	1	12%
O=C1c2ccccc2C(Nc2ccc3c(c2)OCCO3)N1c1ccc(Cl)cn1 (centres undefined)	-5%	0%	44	1%	9.9*	-51%
COc1ccc(C)cc1-n1nc2ccccc2n1	-1%	2%	54	0%	26*	-6%
O=c1[nH]c(SCc2cccc([N+](=O)[O-])c2)nc2nc[nH]c12	.	.	.	.	.	-3%
COc1ccccc1NC(=O)Cc1nnc(SCC(=O)NC2CCCCC2)n1C	1%	-10%	-9	6%	4	-15%
O=C(O)c1cc(N/N=C/C(Cl)=C/c2ccccc2)ccc1Cl	1%	-5%	183*	4%	68*	.
CCOc1ccccc1NC(=O)N1CCc2ccccc2C1	-7%	-4%	22	1%	19*	-45%
CCCCC(=O)Nc1cnc(NC(=O)c2cccs2)cc1C	-4%	1%	.	1%	31*	-18%
O=C(NCCc1csc(-c2ccccc2)n1)c1ccco1	-4%	-25%	41	-2%	13	-42%
COc1ccc(C(=O)NC(=S)N2CCNC(=O)C2)cc1Br	0%	-18%	-2	1%	-7	7%
Cc1ccc(O)c(CNc2ccccn2)c1	11%	-4%	101*	1%	22	0%
CCn1nnc(NC(=O)c2ccc(C(C)(C)C)cc2)n1	-4%	3%	36	-5%	36*	-76%
COc1cccc(Nc2nc(N)nc(CCl)n2)c1	-1%	-7%	146*	-6%	57*	0%
CC(C)CN(CC(C)C)c1ccc(/C=N/n2cnnc2)cc1[N+](=O)[O-]	-2%	0%	-19	-1%	-3	3%
COc1ccc(C)c2sc(=NC(=O)c3cccc(N4C(=O)CCC4=O)c3)n(C)c12	0%	1%	27	9%	20*	3%
SMILES	SARS PLpro yeast	Tb PYK inh	Shiga inhibitor	LmPK inhibitor	Cycloheximide cs	NS1 function inh
CCCC(=O)N1CCN(c2ccc(NC(=O)c3cc4ccccc4o3)cc2Cl)CC1	-4%	-6%	11	4%	13	-68%
C/C(=N\NC(=O)c1ccc(CN2CCOCC2)cc1)c1ccc([N+](=O)[O-])cc1	-7%	-4%	5	-2%	-1	.
O=C1COC(c2ccccc2O)=NN1CCCl	.	-14%	.	.	.	.
Cc1csc(NC(=O)CCc2nc3ccccc3s2)n1	-1%	-7%	37	5%	24*	-10%
Cc1cc(Cl)ccc1OCC(=O)NNC(=O)c1cccnc1	25%	-1%	-24	-10%	8	-5%
CCCSc1ccc2nc(-c3ccccc3)cn2c1	-10%	?	12	6.3µM*	17	-16%
CN(C(=O)c1ccccc1Cl)c1ccccc1C(=O)NCCc1ccccc1	-1%	-4%	1	0%	8	0%
COc1ccc(CN(C(=O)Nc2cc(C)ccc2C)C2CCN(C(C)=O)CC2)cc1	.	1%	.	.	.	.
Cc1ccsc1C(=O)N/N=C/C=C/c1ccccc1[N+](=O)[O-]	8%	-1%	117*	2%	30*	-7%
CCC(c1nnc(SCc2nc3ccccc3s2)n1Cc1ccccc1)N(C)C (centres undefined)	1%	-15%	56*	14%	32*	-2%
O=C(NNC(=O)c1cc(Cl)ccc1O)c1cccs1	1%	-1%	49*	4%	29*	8%
Cc1nc(CS(=O)(=O)c2ccccc2)cc(Sc2ccccc2Cl)n1	-2%	3%	105*	6%	38*	-3%
Cc1ccsc1/C=C1/C(=O)NN(c2ccccc2)C1=O	-1%	-1%	82*	?	40*	.
S=C(Nc1ccc2c(c1)OCO2)Nc1ccccc1Cl	-2%	0%	35*	-3%	24*	1%
COc1ccc(NC(=S)N2CCCCCC2)cc1OC	0%	-5%	-1	4%	-1	.
CC1(C)CC(NC(=O)C2CCN(S(=O)(=O)c3cccc(C(F)(F)F)c3)CC2)CC(C)(C)N1	-1%	-3%	.	.	.	.
O=C(N/N=C\c1cccs1)c1sccc1-n1cccc1	-2%	8%	35	8%	24	.
CSc1nc2ccc(NC(=O)c3ccco3)cc2s1	-70%	-4%	57*	-12%	35*	-4%
CCc1cccc2c(C(=O)CCl)c[nH]c12	13µM*	-5%	-24	-1%	3	-17%
CCC1(c2ccc(OC)cc2)NC(=O)N(C)C1=O (centres undefined)	.	.	12	.	-8	.
O=C1/C(=C\c2c(NCCOCCO)nc3ccccn3c2=O)SC(=S)N1Cc1ccco1	-3%	-20%	.	-8%	-2	13%
O=C(Nc1cccc(O)c1)c1cccc(C(=O)Nc2cccc(O)c2)c1	2%	-2%	-4	0%	-2	10%
N#CC1(NC(=O)COC(=O)c2cc(=O)[nH]c3ccccc23)CCCCC1	1%	-2%	.	.	.	.

From PubChem
